# Source: PubChem BioAssay (National Center for Advancing Translational Sciences (NCATS))
# The list is not random: actives were taken first. Their share in the collection is about 1.5%.
# RECQ1 helicase – qHTS Assay for Inhibitors of RecQ-Like Dna Helicase 1 (RECQ1). ATP-dependent DNA helicase Q1 (Homo sapiens), P46063. RECQ1 DNA unwinding, red fluorescence kinetic read. Potency, µM (highest dose often 57.3 µM), without a hit: at the highest dose activity, negative = inhibition, usual class: inhibitors. 240,000 compounds, 0.54% hits. AID 2549, 2010;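 also: potency is read from the fitted curve at half-maximal effect; plate controls were vehicle for no effect and no enzyme for full effect; nearly all actives have a fitted effect of over 30% in size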
#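 50 nM RECQ1T1 preincubated 15 min with compound in Tris pH 8.0 buffer with MgCl2, DTT, Tween-20 and 2.5 ug/ml poly(dI-dC); started with 200 nM TAMRA/BHQ-2 forked duplex and 2 mM ATP. Unwinding read as fluorescence (525/598 nm), two reads 2 h apart.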
# FEN1 inhibitor – qHTS Assay for the Inhibitors of Human Flap endonuclease 1 (FEN1); P39748; Recombinant FEN1 flap cleavage, fluorescence, 15 min; Potency, µM (highest dose often 114 µM), without a hit: top-dose activity change, negative = inhibition, actives largely listed as inhibitors; 390,000 compounds, 0.35% hits; AID 588795, 2011; also: potency is read from the fitted curve at half-maximal effect; nearly all actives have a fitted effect of over 65% in size
# Target sequence (P39748 whole entry, looked up): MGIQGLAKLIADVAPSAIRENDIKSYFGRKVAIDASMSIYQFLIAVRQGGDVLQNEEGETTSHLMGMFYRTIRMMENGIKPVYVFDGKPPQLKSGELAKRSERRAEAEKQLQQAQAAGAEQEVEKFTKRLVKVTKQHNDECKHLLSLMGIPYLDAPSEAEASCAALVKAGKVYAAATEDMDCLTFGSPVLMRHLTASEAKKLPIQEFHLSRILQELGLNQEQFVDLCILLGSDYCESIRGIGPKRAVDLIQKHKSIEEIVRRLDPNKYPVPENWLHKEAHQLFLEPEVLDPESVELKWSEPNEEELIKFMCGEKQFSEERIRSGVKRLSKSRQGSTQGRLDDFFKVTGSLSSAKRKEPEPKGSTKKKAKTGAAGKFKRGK
#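 Enzyme 10 nM, 15 min RT preincubation with compound; start with substrate 50 nM final; reads at 0 and 15 min; qHTS titration, four-parameter Hill fit.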
# WRN inhibitor – qHTS for Inhibitors of WRN Helicase | 360,000 compounds, 0.46% hits | WRN helicase unwinding, fluorescent forked duplex, kinetic | Potency, µM (highest dose often 114 µM), for inactives: at the highest dose activity change, negative = inhibition, actives largely listed as inhibitors; also: potency is read from the fitted curve at half-maximal effect; nearly all actives have a fitted effect of over 55% in size
#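 WRN at 20 nM final was preincubated with compound for 15 min at room temperature; reaction started with 100 nM forked duplex oligonucleotide carrying fluorophore and quencher plus 2 mM ATP (final). Unwinding followed kinetically by red fluorescence (ex 525/em 598 nm).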
# BLM helicase inh – qHTS Assay for Inhibitors of Bloom's syndrome helicase (BLM); Potency, µM (doses to about 56.1 µM), for inactives: at the highest dose activity change, negative = inhibition, hits mostly inhibitors; recombinant BLM DNA unwinding, fluorescence dequenching; 350,000 compounds, 0.2% hits; RecQ-like DNA helicase BLM (Homo sapiens), P54132;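 also: potency is read from the fitted curve at half-maximal effect; plate controls were vehicle for no effect and no enzyme for full effect; nearly all actives have a fitted effect of over 35% in size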
# PI5P4Ka inh – qHTS for Inhibitors of phosphatidylinositol 5-phosphate 4-kinase (PI5P4K) | AID 652105, 2013 | max response, % | PI5P4Kalpha enzyme, ADP-Glo luminescence, 60 min; hits give low values | 330,000 compounds, 1.2% hits | Phosphatidylinositol 5-phosphate 4-kinase type-2 alpha (Homo sapiens), P48426; active = max response of -50% or lower; inconclusive = between -30% and -50%; inactive = -30% or higher; also: value at the top dose of about 77 µM
# Target sequence (P48426 whole entry, looked up): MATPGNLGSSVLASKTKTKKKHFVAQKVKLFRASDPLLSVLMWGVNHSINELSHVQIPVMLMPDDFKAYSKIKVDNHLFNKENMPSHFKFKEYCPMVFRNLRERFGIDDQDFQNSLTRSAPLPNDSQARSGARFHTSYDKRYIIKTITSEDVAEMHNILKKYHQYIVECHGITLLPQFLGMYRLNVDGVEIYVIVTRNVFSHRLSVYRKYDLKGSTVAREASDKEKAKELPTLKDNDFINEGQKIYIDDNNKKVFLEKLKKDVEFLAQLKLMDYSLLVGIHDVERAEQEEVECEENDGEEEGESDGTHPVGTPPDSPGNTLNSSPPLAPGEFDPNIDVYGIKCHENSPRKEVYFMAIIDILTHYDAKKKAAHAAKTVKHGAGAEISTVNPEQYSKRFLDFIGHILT
#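 Quantitative HTS of the MLSMR library against PI5P4Kalpha with substrate. ATP added last at 5 microM final; room temperature, 60 minutes. Remaining ATP depleted, ADP converted and read as luminescence.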
# APEX1 inh – qHTS Assay for Inhibitors of the Human Apurinic/apyrimidinic Endonuclease 1 (APE1); DNA repair nuclease/redox regulator APEX1 (Homo sapiens), P27695; recombinant APE1, TAMRA/BHQ-2 abasic DNA cleavage fluorescence; Potency, µM (series often up to 65.8 µM), inactives show at the highest dose activity change, negative = inhibition, usual class: inhibitors; 350,000 compounds, 0.35% hits;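 also: potency is read from the fitted curve at half-maximal effect; plate controls were vehicle for no effect and reference inhibitor for full effect; nearly all actives have a fitted effect of over 55% in size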
#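 Compound pre-exposure to 0.75 nM APE1, 15 min at ambient temperature. Reaction initiated with 50 nM TAMRA/BHQ-2 THF substrate, read immediately in kinetic mode, 525 nm excitation, 598 nm emission.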
# Active calls of the source: *; i = inactive; ? = inconclusive; nt = no result given; [ ] = dose if it differs, or a comment. Unless noted, calls follow the shape of the dose curve; as a rule, active = well fitted curve in the direction sought with a large enough effect; inconclusive = small, poorly fitted or top-dose-only effect, or another doubt; inactive = no such curve, though single readings can be large; an effect the other way counts as inactive or inconclusive. Unless noted, % is scaled to controls: 0 for no effect and ±100 for the full control effect.
SMILES,RECQ1 helicase,FEN1 inhibitor,WRN inhibitor,BLM helicase inh,PI5P4Ka inh,APEX1 inh
O=c1cc(-c2cccc(O)c2O)oc2ccccc12,6.31µM*,nt,nt,0.1%,nt,-5.5%
Oc1ccc(N=C/C=C/c2cccc(Br)c2)cc1-c1nc2ccccc2s1,-10.7%,-10.7%,?,-22.9%,-58.6*,-4.8%
CC(SC(=S)N1CCOCC1)C(=O)O (configuration not stated),i,-0.8%,-1.5%,-1.1%,0.0,-1.8%
COc1ccccc1CNc1nc(-c2cc(C)n(C)c2C)cs1,-1.7%,-3.9%,-10.0%,-7.0%,-72.2*,-10.5%
N#C/C(=C/c1ccc(-c2ccc([N+](=O)[O-])cc2)o1)C(=O)Nc1nc(-c2cccs2)cs1,nt,-7.0%,?,nt,-65.7*,nt
Cc1cccc(OCC(=O)Nc2ccc(Cl)c(-c3nc4ccccc4[nH]3)c2)c1,nt,-10.2%,nt,-10.8%,nt,nt
CC(C)C[C@H](NC(=O)[C@H](Cc1ccccc1)NC(=O)[C@H](Cc1ccccc1)NC(=O)[C@@H](N)CO)C(=O)N[C@@H](CCCN=C(N)N)C(=O)N[C@@H](CC(N)=O)C(=O)O,-10.1%,nt,nt,-0.7%,nt,0.5%
Cc1cc(-c2[nH]nc3c2C(c2cccc(O)c2)C(C#N)=C(N)O3)c(C)s1 (configuration not stated),4.7%,-5.5%,-17.6%,-6.4%,nt,0.7%
COc1ccc2nc(NNC(=O)c3cc(=O)c4ccccc4o3)sc2c1,-8.7%,1.2%,-9.1%[57.1 µM],-9.7%,-75.5*,-5.9%
O=c1c2cc(F)ccc2sn1-c1ccc(F)cc1,nt,79.4µM*,-0.6%,nt,-90.0*,17.2%
COc1ccc(-n2sc3ccccc3c2=O)cc1,nt,nt,-2.4%,nt,-89.4*,nt
Oc1cccc(Nc2nc(O)c(/C=C3\C=Nc4ccccc43)s2)c1,-21.3%,-18.2%,?,-24.6%,-101.6*,-4.6%
O=[N+]([O-])c1cccc(-c2nnc3ccc4ccccc4n23)c1,?,12.5%,-9.8%,5.4%,-8.5,12.6µM*
Oc1nc(Nc2cccc(Cl)c2)sc1/C=C1\C=Nc2ccccc21,-20.5%,-20.4%,-30.6%,-13.5%,-61.6*,-1.1%
Cc1ccc(C2=NC(c3ccccc3)=Nc3ccc(Cl)cc3N2)cc1,nt,4.2%,nt,2.2%,nt,nt
Cc1cccc[n+]1C1C(c2ccccc2)C(C#N)=C(C(=C=[N-])C#N)NC1(O)C1CC1 (configuration not stated),0.3%,-23.6%,?,-9.1%,-73.7*,1.4%
CCCC(=O)Oc1c(Sc2ccc(C)cc2)c(C)nn1-c1ccccc1,nt,?,nt,0.4%,nt,nt
S=c1[nH]nc(-c2cc(-c3ccccc3)n[nH]2)n1/N=C/c1ccc(Cl)cc1,-15.1%,14.1%,-16.5%[11.6 µM],-10.2%,-24.6,-2.2%
O=C(O)c1ccc2c(c1)-c1cc(C(=O)O)ccc1S2(=O)=O,nt,-8.2%,11.0%,0.6%,-73.5*,51.0%
O=C(CN1C(=O)S/C(=C\c2ccc(-c3cc(C(=O)O)ccc3Cl)o2)C1=O)Nc1ccc2c(c1)OCO2,nt,nt,nt,10µM*,nt,6.7µM*
COc1ccc(CN(Cc2ccccc2)C(=O)c2ccco2)cc1COc1ccc(NC(C)=O)cc1,nt,-2.8%,nt,nt,nt,nt
COc1ccc(C(=O)NCCN(C)C)c2nc3ccccc3cc12,nt,14.1µM*,40.4%,nt,14.5,nt
Cc1cccc(NC(=O)c2ccccc2[N+](=O)[O-])n1,-16.0%,-3.8%,4.8%[57.1 µM],0.2%,-3.0,-7.0%
COc1ccc(C2=Nn3c(nnc3-c3ccccc3Cl)SC2)cc1O[C@H]1CCOC1,nt,nt,nt,nt,nt,-8.5%
Cc1nc(SCC(=O)c2ccccc2)c(C#N)c(-c2ccco2)c1C(=O)NCc1ccco1,i,7.1%,?,25.1µM*,?,-6.0%
SMILES,RECQ1 helicase,FEN1 inhibitor,WRN inhibitor,BLM helicase inh,PI5P4Ka inh,APEX1 inh
C=C1CCC(O)C/C1=C/C=C1\CCC[C@]2(C)[C@@H]([C@H](C)/C=C/[C@H](C)C(C)C)CC[C@@H]12 (some centres not stated),nt,nt,nt,-8.3%,nt,nt
N#Cc1c(-c2ccccc2)cc(-c2ccc(O)cc2)nc1N,nt,?,-11.5%,-23.8%,-4.8,-15.7%
COc1ccc(-c2coc3cc(O)ccc3c2=O)c(OC)c1O,2.1%,nt,nt,-1.1%,nt,3.1%
COc1cc(C2CC(=O)N3CN(c4ccccc4C)CSC3=C2C#N)cc(OC)c1OC (configuration not stated),-3.7%,nt,nt,-11.3%,nt,16.3%
CCn1cc(C(=O)NCC(C)C)c(=O)c2cc(F)c(N3CCN(C(=O)c4ccco4)CC3)cc21,nt,-12.0%,4.4%,-2.9%,-0.8,49.2%
O=c1cc(-c2cccnc2)oc2c1ccc1ccccc12,i,39.8µM*,-1.4%[11.6 µM],5.5%,-3.2,?
O=C(Nc1cc(S(=O)(=O)N2CCOCC2)ccc1Cl)c1ccc(=O)[nH]c1,nt,1.4%,-4.4%,nt,-2.7,-7.8%
CC(C)(C)[C@H]1CCC(=O)N(CCSc2ccc(Br)cc2)CC1,nt,-14.8%,nt,nt,nt,nt
Cc1cc(C(F)(F)F)nn1Cc1n[nH]c(=S)n1Cc1ccccc1,-5.6%,-4.1%,2.7%,2.1%,-53.9*,3.4%
CC(C(=O)Nc1ccc(C(=O)O)c(O)c1)N1C(=O)/C(=C\c2ccco2)SC1=S (configuration not stated),nt,3.5%,39.8µM*,41.0%,?,21.2µM*
COc1ccc(Cl)cc1NC(=S)NNC(=O)C1(C)CC1(Cl)Cl (configuration not stated),2.8%,8.8%,-2.3%,-2.7%,-51.7*,-0.8%
COc1ccc(-c2cc(-c3ccc(O)cc3)nc(N)c2C#N)cc1,nt,15.4%,-4.1%,-5.5%,-7.2,1.0%
CC(=O)NC(c1ccccc1)c1cc(Cl)c2cccnc2c1O (configuration not stated),nt,?,11.9%,-5.5%,-2.3,-8.5%
COc1ccc(OCC(=O)NCc2ccc3c(c2)CCN3C(=O)c2ccc(F)cc2)cc1,nt,-2.3%,nt,-0.5%,nt,nt
O=C(Nc1cccc(Cl)c1)OCCOC(=O)Nc1cccc(Cl)c1,nt,-29.2%,-13.5%,nt,-8.7,nt
